# Values joined by “and” are separate entries in the source; they are usually repeats but may differ in a detail not shown here. Identical values can stand only once. Active and inactive are the calls of the source. The calls were made as follows: active = hit-call score of the fitted dose curve at least 0.9, where 1 is the maximum; inactive = score below 0.9.
# Test: BSK_hDFCGF_SRB: Viability Assessment in the BioMAP Diversity Plus: hDFCGF Assay (AID 2283061)
# Conditions: primary human foreskin fibroblasts
# Method: BSK_hDFCGF is a cell-based, multiplexed-readout assay that uses foreskin fibroblast, a human skin primary cell, with measurements taken at 24 hours after chemical dosing in a 96-well plate.BSK_hDFCGF_SRB is an assay component measured in the BSK_hDFCGF assay. It measures 0.1% sulforhodamine related to cell death using Sulforhodamine staining technology.Data from the assay component BSK_hDFCGF_SRB was analyzed into 1 assay endpoint. This assay endpoint, BSK_hDFCGF_SRB, was analyzed with bidirectional fitting relative to DMSO as the negative control and baseline of activity. Using a type of viability reporter, gain or loss-of-signal activity can be used to understand changes in the signaling. Furthermore, this assay endpoint can be referred to as a primary readout, because this assay has produced multiple assay endpoints where this one serves a signaling function. To generalize the intended target to other relatable targets, this assay endpoint is annotated to the cell morphology intended target family, where the subfamily is cell conformation.
# The levels of cell surface (or secreted, indicated by the prefix "s") biomarker endpoints were measured by ELISA. Overt cytotoxicity to cells in confluent adherent cultures (all systems other than the BT system) was assessed by measuring total protein levels using sulforhodamine B (SRB) staining in parallel cultures at the time of biomarker measurements, indicated as SRB endpoints. For proliferation assays for adherent cell types, individual cell types are cultured at sub-confluence and relative cell numbers quantified by SRB staining at time points optimized for each system (48 h: 3C and CASM3C systems; 72 h: BT and HDF3CGF systems; 96 h: SAg system). SRB was performed by staining cells with 0.1% SRB after fixation with 10% TCA and reading wells at 560 nm.Viability and proliferation of PBMC (T cells) was quantified by Alamar Blue reduction for the SAg and BT systems. For PBMC viability (referred to as PBMC Cytotoxicity within the assay endpoint names), cells were plated (75,000/well in a 96-well plate) and then chemical samples added for 1 h before addition of activators, SEB and TSST-1 (20 ng/mL final concentration each). Cells were incubated for 90 h. Then, Alamar Blue (20 uL/well) (Invitrogen, Cat DAL1100) was added for 6 h, and the plates were read with a fluorescence microplate reader at 546/580 nm (excitation/emission). For PBMC proliferation, cells were plated and activated as above but incubated for only 16 h prior to addition of Alamar Blue. Plates were read after 6 h.
SMILES,AC50,outcome
O=[N+]([O-])C=Cc1ccccc1,20 µM (active),–
O=c1[nH]c(Cl)c(Cl)cc1Cl,–,inactive
CCCC[N+](CCCC)(CCCC)CCCC,–,inactive
O=[N+]([O-])O,–,inactive
COC(C)(C)CCC[C@H](C)C/C=C/C(C)=C/C(=O)OC(C)C,30.7 µM (active),–
[Cd+2].[Cl-].[Cl-],–,inactive
C=CCN(CC=C)C(=O)C(Cl)Cl,–,inactive
O=C1C(Cl)=C(Cl)C(=O)C(Cl)=C1Cl,6.62 µM (active),–
N#CCCCCC#N,–,inactive
CCC(C)c1cc([N+](=O)[O-])cc([N+](=O)[O-])c1OC(=O)C=C(C)C (stereo not drawn),11.5 µM (active),–
CC(C)CCCCCCCOP(=O)(Oc1ccccc1)Oc1ccccc1,8.83 µM (active),–
CC(=O)/C=C/c1ccccc1,–,inactive
O=C(O)CCCc1ccc(N(CCCl)CCCl)cc1,–,inactive
CC1(C)[C@H](C(=O)O[C@H](C#N)c2cccc(Oc3ccccc3)c2)[C@@H]1C=C(Br)Br,–,inactive
C=CC(=O)OCC(CC)CCCC (stereo not drawn),32.2 µM (active),–
Clc1ccc(-c2ccccc2)cc1,–,inactive
CC(C)(C)C(=O)CCl,–,inactive
O=S(=O)(c1ccccc1)c1ccccc1,–,inactive
O=[N+]([O-])c1ccc(Cl)cc1,–,inactive

SMILES,AC50,outcome
O=P1(NCCCl)OCCCN1CCCl (stereo not drawn),–,inactive
O=c1c2ccccc2c(=O)c2c1cc(Cl)c1[nH]c3c([nH]c12)c(Cl)cc1c(=O)c2ccccc2c(=O)c13,–,inactive
CC(C)COP(=O)(OCC(C)C)OCC(C)C,–,inactive
Cc1ccc(OP(=O)(Oc2ccc(C)cc2)Oc2ccc(C)cc2)cc1 (tested in a mixture with another compound),23.2 µM (active),–
CC(C)(C)C(O)C(Oc1ccc(-c2ccccc2)cc1)n1cncn1 (stereo not drawn),–,inactive
CCc1cc(C)cc(CC)c1-c1c(OC(=O)C(C)(C)C)n2n(c1=O)CCOCC2,31.5 µM (active),–
COc1ccc(CO)cc1,–,inactive
COCC(=O)N(c1c(C)cccc1C)N1CCOC1=O,–,inactive
Nc1ccc(-c2ccc(N)c(N)c2)cc1N,–,inactive
O=C(CCl)c1ccccc1,4.74 µM (active),–
CCCOC(=O)c1ccccc1C(=O)OCCC,–,inactive
Oc1ccc(C2(c3ccc(O)cc3)c3ccccc3-c3ccccc32)cc1,–,inactive
CCCCCCCCCCCC#N,29.1 µM (active),–
Oc1cc(Cl)ccc1Cl,–,inactive
CC(C)(c1cc(Cl)c(O)c(Cl)c1)c1cc(Cl)c(O)c(Cl)c1,16.5 µM (active),–
O=C1C=CC(=O)C=C1,36.3 µM (active) and 12.7 µM (active),–
CNC(=O)Oc1cc(C)c(SC)c(C)c1,–,inactive
CC(C)CCCCCCCOC(=O)c1ccccc1C(=O)OCCCCCCCC(C)C,–,inactive
c1ccc(Nc2ccc3ccccc3c2)cc1,30.6 µM (active),–

# Reference: PubChem BioAssay (EPA / NIEHS)
